According to PubChem BioAssay (EPA / NIEHS):
Where “and” joins values, the source holds several entries; their conditions need not be identical. Equal values may be shown once. Calls of active or inactive are those of the source. The calls were made as follows: active = hit-call score of the fitted dose curve at least 0.9, where 1 is the maximum; inactive = score below 0.9.

These molecules were tested on Interferon-gamma inducible Protein 10 (IP10), CXCL10 (gene 3627) (assay: BSK_hDFCGF_IP10: BioMAP Diversity Plus: hDFCGF Assay for Interferon-gamma inducible Protein 10 (IP10) Biomarker Activity (AID 2283053)). Settings: primary human foreskin fibroblasts; actives raise or lower the signal.
Method: BSK_hDFCGF is a cell-based, multiplexed-readout assay that uses foreskin fibroblast, a human skin primary cell, with measurements taken at 24 hours after chemical dosing in a 96-well plate.BSK_hDFCGF_IP10 is an assay component measured in the BSK_hDFCGF assay. It measures IP-10 antibody related to regulation of gene expression using ELISA technology.Data from the assay component BSK_hDFCGF_IP10 was analyzed into 1 assay endpoint. This assay endpoint, BSK_hDFCGF_IP10, was analyzed with bidirectional fitting relative to DMSO as the negative control and baseline of activity. Using a type of binding reporter, gain or loss-of-signal activity can be used to understand changes in the signaling as they relate to the gene CXCL10. Furthermore, this assay endpoint can be referred to as a primary readout, because this assay has produced multiple assay endpoints where this one serves a signaling function. To generalize the intended target to other relatable targets, this assay endpoint is annotated to the cytokine intended target family, where the subfamily is chemotactic factor.
The levels of cell surface (or secreted, indicated by the prefix "s") biomarker endpoints were measured by ELISA. Overt cytotoxicity to cells in confluent adherent cultures (all systems other than the BT system) was assessed by measuring total protein levels using sulforhodamine B (SRB) staining in parallel cultures at the time of biomarker measurements, indicated as SRB endpoints. For proliferation assays for adherent cell types, individual cell types are cultured at sub-confluence and relative cell numbers quantified by SRB staining at time points optimized for each system (48 h: 3C and CASM3C systems; 72 h: BT and HDF3CGF systems; 96 h: SAg system). SRB was performed by staining cells with 0.1% SRB after fixation with 10% TCA and reading wells at 560 nm.Viability and proliferation of PBMC (T cells) was quantified by Alamar Blue reduction for the SAg and BT systems. For PBMC viability (referred to as PBMC Cytotoxicity within the assay endpoint names), cells were plated (75,000/well in a 96-well plate) and then chemical samples added for 1 h before addition of activators, SEB and TSST-1 (20 ng/mL final concentration each). Cells were incubated for 90 h. Then, Alamar Blue (20 uL/well) (Invitrogen, Cat DAL1100) was added for 6 h, and the plates were read with a fluorescence microplate reader at 546/580 nm (excitation/emission). For PBMC proliferation, cells were plated and activated as above but incubated for only 16 h prior to addition of Alamar Blue. Plates were read after 6 h.

For `CC(C)(OOC(C)(C)c1ccccc1)c1ccccc1`, which AC50 is on record?
The AC50 was 37.9 µM (active).

Which AC50 does the source give for `CC(C)COC(=O)c1ccccc1C(=O)OCC(C)C` here?
The AC50 was 30.3 µM (active).

For `CCCCOC(=O)c1ccccc1C(=O)OCc1ccccc1`, which outcome is on record?
Its outcome is “inactive”.

How did the AC50 turn out when `CC(C)(C)OOC(=O)c1ccccc1` was run?
The AC50 was 33.2 µM (active).

For `Cc1cc(N=Nc2ccccc2C)ccc1N`, which AC50 is on record?
The AC50 was 29.9 µM (active).

How did the outcome turn out when `Nc1cc(Cl)cc(C(=O)O)c1Cl` was run?
Its outcome is “inactive”.

Which outcome does the source give for `CCC12COCN1COC2` here?
Its outcome is “inactive”.

`CC(C)(C)OOC(C)(C)CCC(C)(C)OOC(C)(C)C` was tested. Which outcome did it give?
Its outcome is “inactive”.

`Clc1ccc(C(c2ccc(Cl)cc2)C(Cl)Cl)cc1` was tested. Which AC50 did it give?
Its AC50 is 9.7 µM (active).

For `Nc1ccc(Cl)cc1N`, which outcome is on record?
Its outcome is “inactive”.

`CC(C)N(Cc1ccccc1)C(=O)C(C)(C)C` was tested. Which outcome did it give?
Its outcome is “inactive”.

`COC(=O)Nc1nc2ccccc2[nH]1` was tested. Which outcome did it give?
The outcome was “inactive”.

How did the outcome turn out when `O=C1CCCO1` was run?
The outcome was “inactive”.

Which AC50 does the source give for `CCNS(=O)(=O)C(F)(F)C(F)(F)C(F)(F)C(F)(F)C(F)(F)C(F)(F)C(F)(F)C(F)(F)F` here?
Its AC50 is 18 µM (active) and 20.9 µM (active) and 19.8 µM (active).

With `CCCCCCCCCCCCCN1CC(C)OC(C)C1` (stereo not given) as the molecule, how does the outcome read?
The outcome was “inactive”.

`O=[N+]([O-])c1ccc(Oc2ccc(Cl)cc2Cl)cc1` was tested. Which AC50 did it give?
Its AC50 is 20 µM (active).

Which outcome does the source give for `C[C@]12C=CC3=C4CCC(=O)C=C4CC[C@H]3[C@@H]1CC[C@@H]2O` here?
Its outcome is “inactive”.

Which outcome does the source give for `Oc1ccccc1Cl` here?
The outcome was “inactive”.

`N#CC(Br)(Br)C(N)=O` was tested. Which outcome did it give?
The outcome was “inactive”.

How did the outcome turn out when `CCOc1cccc(C2(N3CCN(c4ccccc4)CC3)CCC(C)CC2)c1` (stereo not given) was run?
Its outcome is “inactive”.

For `CN(C)[C@@H]1C(=O)C(C(N)=O)=C(O)[C@@]2(O)C(=O)C3=C(O)c4c(O)cccc4[C@@](C)(O)[C@H]3C[C@@H]12`, which outcome is on record?
The outcome was “inactive”.

With `C=CCc1ccc2c(c1)OCO2` as the molecule, how does the outcome read?
Its outcome is “inactive”.

How did the AC50 turn out when `O=C(N[C@H](c1ccccc1)[C@@H]1CN2CCC1CC2)c1c(Cl)ccc(C(F)(F)F)c1Cl` was run?
The AC50 was 16.3 µM (active).

For `[O-][Cl+]O`, which outcome is on record?
The outcome was “inactive”.

How did the AC50 turn out when `O=[N+]([O-])C(Br)(CO)CO` was run?
The AC50 was 28.5 µM (active).

With `OCCCBr` as the molecule, how does the outcome read?
Its outcome is “inactive”.

How did the outcome turn out when `c1ccc(NNc2ccccc2)cc1` was run?
Its outcome is “inactive”.

How did the outcome turn out when `CCN(CC)N=O` was run?
The outcome was “inactive”.

For `c1ccc(C2CO2)cc1` (stereo not given), which outcome is on record?
Its outcome is “inactive”.

`CN(C)c1ccccc1` was tested. Which outcome did it give?
The outcome was “inactive”.

For `CC(C)(O)c1cnn2c(-c3ccc(F)c(-c4c(F)cccc4C#N)c3)cnc2n1`, which outcome is on record?
The outcome was “inactive”.

For `Cc1ccc([N+](=O)[O-])cc1`, which outcome is on record?
The outcome was “inactive”.

How did the outcome turn out when `Nc1ccc(Cc2ccc(N)cc2)cc1` was run?
Its outcome is “inactive”.

How did the outcome turn out when `CCCCC(CC)COC(=O)c1ccc(C(=O)OCC(CC)CCCC)c(C(=O)OCC(CC)CCCC)c1` (stereo not given) was run?
Its outcome is “inactive”.

How did the AC50 turn out when `COc1cc(C=O)cc2c1[C@H](COC(N)=O)[C@]1(OC(C)=O)ON2C[C@H]2[C@@H]1N2C(C)=O` was run?
The AC50 was 1.19 µM (active).

How did the outcome turn out when `CCC(C)c1ccc(O)cc1` (stereo not given) was run?
Its outcome is “inactive”.

With `ClC1=C(Cl)[C@]2(Cl)[C@H]3[C@H]([C@@H]4C=C[C@H]3C4)[C@@]1(Cl)C2(Cl)Cl` as the molecule, how does the AC50 read?
Its AC50 is 19.3 µM (active).

`CCOC(=O)[C@]1(c2ccccc2)Oc2ccccc2[C@@H]1N` was tested. Which AC50 did it give?
Its AC50 is 36.6 µM (active).

How did the outcome turn out when `O=Cc1ccco1` was run?
The outcome was “inactive”.

`ClC1=C(Cl)C2(Cl)C3C(Cl)C=CC3C1(Cl)C2(Cl)Cl` (stereo not given) was tested. Which AC50 did it give?
The AC50 was 8.86 µM (active).
